According to PubChem BioAssay AID1376 (SRMLSC, 2008):
The whole screen tested about 220,000 compounds, of which about 530 (0.24%) were called active. Shown is part of a subset that was picked to be rich in actives. Measured potencies and affinities stand elsewhere. Unmarked numbers belong to inactive results. No stated cut-off is given here; in the data, active means inhibition above about 13%; inconclusive means no clear call, values can overlap the other calls; inactive means below that.

target: Bifunctional protein GlmU (Mycobacterium tuberculosis (strain ATCC 25618 / H37Rv)) (UniProt P9WMN3); assay: inhibition of mycobacterial GlmU enzyme – biochemical, glucosamine-1-phosphate acetyltransferase (AID 1376);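 further: 0% = complete reaction with vehicle and 100% = reaction without substrate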; settings: M. tuberculosis GlmU acetyltransferase enzyme assay; stronger effect = higher value;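 tested at 30 µM in the primary screen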
Sequence (P9WMN3 whole entry, looked up): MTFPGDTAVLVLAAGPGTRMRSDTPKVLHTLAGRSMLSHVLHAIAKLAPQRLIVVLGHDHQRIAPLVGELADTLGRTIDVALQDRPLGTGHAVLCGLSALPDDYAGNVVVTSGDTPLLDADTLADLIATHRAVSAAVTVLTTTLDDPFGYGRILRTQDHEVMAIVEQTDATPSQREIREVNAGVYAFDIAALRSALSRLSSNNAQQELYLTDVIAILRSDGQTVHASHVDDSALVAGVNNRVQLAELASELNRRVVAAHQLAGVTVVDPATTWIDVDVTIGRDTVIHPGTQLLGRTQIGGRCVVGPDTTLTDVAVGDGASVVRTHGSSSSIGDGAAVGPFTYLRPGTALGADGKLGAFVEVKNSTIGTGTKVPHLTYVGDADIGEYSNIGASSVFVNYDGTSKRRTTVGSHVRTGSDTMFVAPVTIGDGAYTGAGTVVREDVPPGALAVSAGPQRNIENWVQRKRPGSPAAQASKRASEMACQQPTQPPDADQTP

Compound	inhibition
Cc1cc(C(=O)O)ccc1-c1ccc(/C=C2\NC(=O)N(Cc3ccccc3Cl)C2=O)o1	5.89%
N#Cc1c(N2CCCC2)nc(N)c2c(N)nc(N3CCCC3)cc12	-6.67%
Cc1cccc(CSc2nnc(-c3ccccn3)n2N)c1	1.5%
COCCn1nnnc1C(C(C)C)N(Cc1cccnc1)Cc1cc2cc(OC)ccc2[nH]c1=O (stereo not drawn)	0.94%
CCSC1=N/C(=C\c2ccc(-c3ccccc3[N+](=O)[O-])o2)C(=O)S1	6.21%
CC(=O)N1N=C(c2cccs2)CC1c1cccs1 (stereo not drawn)	-7.39%
Cc1cc(C)nc(NS(=O)(=O)c2ccc(NC(=O)CSc3nc(-c4ccccc4)c(C#N)c(=O)[nH]3)cc2)n1	13.9% (active)
COc1ccccc1N1CCN(C(=O)/C=C/c2c(Cl)nc3ccccn23)CC1	1.7%
C(=N/N1CCN(c2ccccc2)CC1)/c1ccncc1	-0.53%
COc1cccc(N2CCN(C(=O)NC3CCCCC3)CC2)c1	-5.07%
Nc1nc(N)c(N=Nc2ccc(C(=O)O)cc2)c(N)n1	13.1% (active)
Cc1cc(N2CCN(Cc3nc(-c4ccc(F)cc4)oc3C)CC2)cc(C)n1	-0.06%
Cc1oc2c(O)c(O)ccc2c(=O)c1-c1cnn(-c2ccccc2)c1	15% (active)
Cc1ccc(C[n+]2cccc(-c3ccccc3)c2)c(C)c1	-2.52%
O=C(CC1Sc2ccccc2NC1=O)Nc1cccc(C(=O)O)c1 (stereo not drawn)	-2.21%
COc1ccc(/C=C/C(=O)Nc2cc(C(F)(F)F)ccc2Cl)cc1OC	-4.68%
Cc1ccc(NC(=O)CN2C(=O)S/C(=C/c3ccc(-c4cccc(C(=O)O)c4)o3)C2=O)cc1	13.1% (active)
Cc1cc(C(=O)CSc2n[nH]c(N)n2)c(C)n1-c1ccc(F)cc1	13% (active)
Cc1cc(/C=N/Nc2ccc([N+](=O)[O-])cn2)c(C)n1-c1ccccc1	-0.82%
Fc1ccc(OCc2nc3ccccc3s2)cc1	0.65%
CC1(c2nnc(Cc3ccccc3)o2)CC(c2ccc([N+](=O)[O-])cc2)=NO1 (stereo not drawn)	-2.83%
CCSC1=NCCN1C(=O)c1c(-c2ccccc2Cl)noc1C	4.4%
O=C(O)c1ccc2c(c1)N(Cc1ccccc1)C(=O)c1ccccc1S2	-0.29%
Cc1ccccc1NC(=O)Nc1cc(-c2ccccc2)nn1C	-3.02%
CCn1c(C)cc(/C=C2/SC(=S)NC2=O)c1C	1.44%
CC(C)S(=O)(=O)C/C(N)=N/OS(=O)(=O)c1ccc(Cl)cc1	0.64%

Compound	inhibition
CCc1ccccc1NC(=O)c1cccc(NC(=O)/C=C/c2ccco2)c1	-2.87%
O=[N+]([O-])c1cccnc1N1CCCCC1	13.3% (active)
O=C(O)c1ccccc1-c1ccccc1C(=O)Nc1cccc(Br)c1	0.35%
O=C/C(=C\Nc1ccc(Cl)cn1)c1nc2ccccc2o1	0.28%
O=C(O)C(c1ccccc1)C1(O)CCCC1 (stereo not drawn)	13.3% (active)
O=C(O)CCCCCCCC(=O)O	-3.59%
Cc1cc(=O)cc(C)n1-c1ccc(Cl)cc1	1.93%
CCCNC(=O)Nc1ccsc1C(=O)OC	-1.89%
CCCc1ccc(C(=O)NNc2cc(Cl)ccc2Cl)cc1	2.48%
Cc1onc(-c2ccccc2)c1C(=O)N1CCc2ccccc21	-2.16%
CC12CCC(C/C1=N\OC(=O)c1ccc(F)cc1)C2(C)C (stereo not drawn)	1.74%
Cc1ccc(NC(=O)Cn2sc3nc(C)cc(C)c3c2=O)c(Cl)c1	2.26%
O=C(NCc1cccs1)c1csc2c1CCCCC2	1.69%
O=C(c1ccccc1F)N1CCCC(C(=O)N2CCN(c3ccccc3)CC2)C1 (stereo not drawn)	4.78%
O=C1[C@H]2C(c3ccccc3)=NN(c3ccccc3)[C@H]2C(=O)N1c1ccccc1	14.2% (active)
C/C(=N\N=C1\NC(=O)C(Cc2ccccc2)S1)c1ccccc1 (stereo not drawn)	2.56%
CCOc1ccc(C2CC(c3ccc(F)cc3)Nc3nc(N)nn32)cc1 (stereo not drawn)	2.32%
COC(=O)c1c(C)oc2cc(Br)c(OCC(=O)C(C)(C)C)cc12	-1.38%
CCP(=O)(c1ccccc1)C(C)(C)O (stereo not drawn)	4.81%
Cc1ccc(OCC(=O)N2CCOCC2)c([N+](=O)[O-])n1	-0.37%
O=C(O)c1cccc(-n2cccc2/C=C2/NC(=O)N(c3ccc(Cl)cc3)C2=O)c1	68.6% (active)
COC(=O)CN(c1nc(C)c(Br)c(OC)n1)S(=O)(=O)c1ccc(C)cc1	1.24%
Cc1ccc(S(=O)(=O)c2c(C)cc(C)nc2Cl)c(C)c1	1.23%
CCn1ncc2c(OCc3ccc(C#N)cc3)cc(C)nc21	13% (active)
O=C(CCCN1C(=O)/C(=C/c2ccco2)SC1=S)Nc1cccc(C(=O)O)c1	8.84%
COc1ccc(OC)c2c1C(=O)c1ccccc1C2=O	1.18%

Compound	inhibition
Cc1ccc(-n2c(-c3ccccc3)cc(/C=N/NC(=O)CC#N)c2-c2ccccc2)cc1	-1.01%
O=[N+]([O-])c1cc(Cl)cc(/C=N/Nc2nc3ccccc3s2)c1O	0.98%
CCn1c2ccccc2c2cc(/C=N/n3cnnc3)ccc21	6.56%
O=C(CNCC1CCCO1)N1CCCc2ccccc21 (stereo not drawn)	1.14%
O=C(O)c1ccccc1SCc1cn2cc(Br)ccc2n1	0.7%
CC1CCc2c(sc3ncnc(NS(=O)(=O)c4cccs4)c23)C1 (stereo not drawn)	0.41%
CC(C)CCNc1nnnc2c1sc1nc(N3CCOCC3)c3c(c12)CC(C)(C)SC3	2.31%
COc1ccc(CN(CC2CCC(C(=O)O)CC2)C(=S)Nc2ccc(C)c(Cl)c2)cc1 (stereo not drawn)	5.02%
O=C(c1ccccc1)c1ccccc1C(=O)N1CCOCC1	-1.73%
COc1ccc(/C=N/n2c(-c3n[nH]c4c3CCC4)n[nH]c2=S)cc1OC	14.3% (active)
CCCN1C(=O)c2cc(C(=O)Nc3ccccc3C)ccc2C1Nc1ccccc1C (stereo not drawn)	12.9% (active)
Nc1ccc(Cc2ccc(N)c(C(=O)O)c2)cc1C(=O)O	7.1%
OCC1(CCc2ccccc2)CCN(Cc2c(F)ccc(F)c2F)CC1	3.84%
CCOC(=O)/C(=N/Nc1ccccc1OC)N1CCCc2ccccc21	3.21%
O=C(O)c1ccccc1C(=O)Nc1cccc([N+](=O)[O-])c1	17.2% (active)
Cc1ccc(-n2nc3c(c2NC(=O)c2cccs2)CSC3)cc1	19.6% (active)
O=C1NC(=Nc2ccc(O)cc2)S/C1=C\C=C\c1ccco1	3.62%
Cc1ccc(C)c(S(=O)(=O)NCCOC(=O)Nc2sc(=S)n(C)c2C)c1	6.71%
COc1ccc(C(=O)OCC(=O)Nc2cc(S(=O)(=O)N3CCOCC3)ccc2N2CCCC2)cc1	0.15%
CCn1cnc2c1c(=O)n(CC(=O)Nc1ccc3c(c1)OC(F)(F)O3)c(=O)n2Cc1ccccc1	-4.42%
O=C(O)C1C2C=CC(C2)C1C(=O)N1CCOCC1 (stereo not drawn)	-2.63%
O=c1c(C(c2ccc(Cl)cc2)c2c(O)nc3n(c2=O)CCS3)c(O)nc2n1CCS2	9.88%
COc1ccc(C(=O)C2CCCN(C(=O)Cc3c(C)noc3C)C2)cc1OC (stereo not drawn)	-6.51%
CC(C)CN(C(=O)CSc1nnc2c(Cl)cc(C(F)(F)F)cn12)C1CCS(=O)(=O)C1 (stereo not drawn)	52.2%
COc1ccc(C(=O)CSc2nnc(-c3ccco3)c(-c3ccco3)n2)cc1	12.8% (active)
CCCC(=O)Nc1c(C)nn(C(=O)CCC)c1C	9.51%

Compound	inhibition
CCn1c(C)nc2cc(C(=O)N/N=C/c3ccc(O)c(O)c3O)ccc21	12.9% (active)
CCOc1ccc(N=Nc2c(=O)[nH]n3c(=O)cc(C)[nH]c23)cc1	17.1% (active)
c1ccc(-n2nnc(-c3cccnc3)n2)cc1	1.76%
CCOC(=O)C1(C)C=C(Nc2ccc(C)cc2)C(=O)N1c1ccc(C)cc1 (stereo not drawn)	-2.18%
O=C(O)c1ccc(/C=C/c2nc3sc4c(c3c(=O)[nH]2)CCC4)cc1	2.03%
CCn1c(SCC(=O)OCC(=O)N2c3ccccc3NC(=O)C2(C)C)nnc1-c1ccco1	3.17%
OCCC1CN(Cc2cccn2-c2nccs2)CCN1C1CCCCC1 (stereo not drawn)	-4.98%
O=C(CN(CC1CCCO1)S(=O)(=O)c1ccc(S(=O)(=O)NCC2CCCO2)cc1)Nc1ccccc1 (stereo not drawn)	5.97%
O=S(=O)(NCc1ccc(F)cc1)c1ccc2c(c1)OCCO2	4.82%
O=c1oc2cc(O)c(Cl)cc2c2ccccc12	2.71%
Cc1cccc(C2C3=C(Nc4[nH]n(-c5ccccc5)c(=O)c42)c2ccccc2C3=O)c1 (stereo not drawn)	14.6% (active)
O=C1NC(=O)N(c2ccc(Cl)cc2)C(=O)/C1=C\c1ccc(Sc2nc3ccccc3[nH]2)o1	12.5%
Cc1ccc(C(=O)NCC(=O)OCC(=O)c2ccc(C)c([N+](=O)[O-])c2)cc1	-3.78%
CCCCn1c(CNC(=O)C23CC4CC(CC(C4)C2)C3)nnc1SC(C)CC (stereo not drawn)	-3.15%
CN(C)c1ncc(S(=O)(=O)c2ccccc2)c(-c2ccccc2Cl)n1	13.9% (active)
OCCN1CCN(c2ncnc3sc(-c4ccccc4)cc23)CC1	0.73%
N#Cc1ccc(N=c2ssnc2Cl)cc1	18.4%
CC(=O)N1CCCSC1=Nc1ccccc1	1.84%
CCN1CCN(CCC2Oc3cc([N+](=O)[O-])ccc3NC2=O)CC1 (stereo not drawn)	-2.08%
CCc1ccc(C(=O)N/N=C/c2cccc3ccccc23)nc1	-1.08%
O=c1c(Br)c(N2CCOCC2)cnn1-c1ccccc1	-4.84%
N#CC12CNCC1CN=N2 (stereo not drawn)	15.5% (active)
COc1ccccc1NC1=C(Cl)C(=O)N(c2ccccc2)C1=O	1.83%
CCN=C1S/C(=C\c2cc(OCC)c(O)cc2Br)C(=O)N1CC	-1.66%
CN1C(=O)/C(=C/c2coc3ccc(O)cc3c2=O)SC1=S	2.74%
